The text below walks through data of PubChem BioAssay AID1851 (National Center for Advancing Translational Sciences (NCATS), 2009).

Usually AC50 stands for the midpoint of the concentration-response curve, whichever way the signal moves.

The campaign covered roughly 16,000 compounds. About 5,700 (36%) were called active. About 24% were inconclusive and are not listed. This is one part of the list. A number with no mark means an inactive call. Calls come from the whole dose curve; as a rule, active = well fitted curve in the direction sought with a large enough effect; inconclusive = small, poorly fitted or top-dose-only effect, or effect the other way; inactive = no such curve, though single readings can be large or run the other way.
% is set by controls: 0 for no effect and ±100 for the full control effect.

This experiment deals with Cytochrome P450 1A2 (Homo sapiens) (UniProt P05177). The experiment is described as follows: Cytochrome panel assay with activity outcomes. Conditions: recombinant CYP, pro-luciferin dealkylation, luminescence, p450-cyp1a2; series mostly up to 57.1 µM; activity, negative = inhibition: at the top concentration.
Cytochrome P450 1A2 (Homo sapiens), sequence (P05177 whole entry, looked up): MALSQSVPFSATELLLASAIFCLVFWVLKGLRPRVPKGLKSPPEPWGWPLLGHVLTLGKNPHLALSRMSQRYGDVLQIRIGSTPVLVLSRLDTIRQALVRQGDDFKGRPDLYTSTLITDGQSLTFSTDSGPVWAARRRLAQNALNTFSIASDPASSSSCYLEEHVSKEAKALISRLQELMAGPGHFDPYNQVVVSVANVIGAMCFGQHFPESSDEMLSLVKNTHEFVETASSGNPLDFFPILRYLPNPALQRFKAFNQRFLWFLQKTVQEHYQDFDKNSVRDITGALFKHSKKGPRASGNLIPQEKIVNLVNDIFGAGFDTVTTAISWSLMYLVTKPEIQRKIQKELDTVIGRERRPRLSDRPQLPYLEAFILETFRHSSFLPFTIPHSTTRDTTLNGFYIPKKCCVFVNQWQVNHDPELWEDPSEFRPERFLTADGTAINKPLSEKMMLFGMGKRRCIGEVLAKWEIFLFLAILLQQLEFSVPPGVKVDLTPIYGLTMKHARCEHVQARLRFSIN
Regarding `CCOc1ccc(Cl)cc1CNCCNCC(C)O` (stereo unspecified), the AC50 is 12.6 µM (active).
Consider `O=C(O)CC[C@]1(C(=O)O)CCC(=O)c2ccccc21`, for which the activity, negative = inhibition was -9.13% [at 11.4 µM].
Consider `CNc1ccc(Br)cc(C(=O)/C=C/c2ccc3c(c2)OCO3)c1=O`, for which the AC50 is 3.16 µM (active).
With `Cc1c(-c2ccc(O)cc2)nn(-c2ccc(O)cc2)c1-c1ccc(OCCN2CCCCC2)cc1`, the AC50 was 12.6 µM (active).
`CCOC(=O)N1CCN(C(=O)c2ccc(NC(C)=O)cc2)CC1`: the “activity, negative = inhibition” value is 6.91%.
Consider `C[C@H](CO)NC(=O)[C@H]1C[C@@H]1[C@H](NP(=O)(c1ccccc1)c1ccccc1)c1ccccc1`, for which the “activity, negative = inhibition” value was -7.78%.
Regarding `COc1ccccc1CNc1cc(-c2ccccc2C)ncn1`, the AC50 was 5.01 µM (active).
In the case of `CCNc1ncc2nc(C)c(=O)n(CCC#N)c2n1`, the AC50 is 12.6 µM (active).
Consider `N#C/C(=C\Nc1ccccn1)C(=O)c1ccco1`, for which the activity, negative = inhibition is -22.9% [at 11.4 µM].
With `Cc1cc(/C=C2\SC(=S)NC2=O)c(C)n1C`, the AC50 was 5.01 µM (active).
`CC(=O)N1CCC2(CCCN(Cc3ccccc3)C2)CC1`: the “activity, negative = inhibition” value was 9.1%.
Take `Cc1nc2cnc(Oc3cccc(Cl)c3)nc2n(CCc2ccccc2)c1=O`: the AC50 was 12.6 µM (active).
In the case of `CCCC1S/C(=N/N=C/c2ccc(OC)cc2)N(Cc2ccc(OC)cc2)C1=O` (stereo unspecified), the “activity, negative = inhibition” value was -28.8%.
As to `O=C(O)C(Cc1ccccc1-c1ccccc1)C(=O)O`, the activity, negative = inhibition was -6.71% [at 11.4 µM].
For the compound `CN(CCO)c1cc(Sc2nc3ccccc3s2)c2nonc2c1[N+](=O)[O-]`, the AC50 was 14.1 µM (active).
Consider `COC(=O)CCC(=O)NNC(=O)CCCOc1ccc(Cl)cc1Cl`, for which the AC50 was 12.6 µM (active).
Same read-out and setting: then `Fc1ccc(COc2ccc(Br)cc2CNCc2ccncc2)cc1`, with 0.316 µM (active).
For `COc1ccc2[nH]cc(CCNc3ncncc3-c3ccccc3C)c2c1`, the AC50 is 0.631 µM (active).
Consider `Cc1ccc(C(=O)N2C3C=CC(C3)C2(C(F)(F)F)C(F)(F)F)cc1` (stereo unspecified), for which the “activity, negative = inhibition” value is -9.14%.
On to `CCC/C=C(\CCC)C(NS(=O)(=O)c1ccc(C(F)(F)F)cc1)c1ccc(C(=O)OC)cc1` (stereo unspecified), for which the “activity, negative = inhibition” value was -13.6%.
`COc1ccc(CCN2C(=O)C(Oc3ccccc3C)C2c2ccc3c(c2)OCO3)cc1OC` (stereo unspecified): the “activity, negative = inhibition” value is -16.5%.
Regarding `CCOC(=O)CC1C(=O)NCCN1S(=O)(=O)c1ccc(Cl)c(Cl)c1` (stereo unspecified), the “activity, negative = inhibition” value is -0.861%.
As for `CCOC(=O)N1CCN(C(=O)c2ccc3nc(SCc4ccc(F)cc4)n(C)c3c2)CC1`, the “activity, negative = inhibition” value was -27.9%.
For the compound `O=C(CSc1nnc(-c2ccco2)n1-c1ccccc1)NCc1ccco1`, the “activity, negative = inhibition” value is -13.4%.
Take `COc1ccc(CNc2ncncc2-c2ccccc2C(F)(F)F)c(OC)c1`: the AC50 is 15.8 µM (active).
For `C/C(=N/NC(=O)Cc1cccn1C)c1ccccc1`, the AC50 is 20 µM (active).
Turning to `Cc1ccccc1C(=O)NN(C)c1nc2ccccc2nc1C(F)(F)F`, the “activity, negative = inhibition” value is -36.7%.
Consider `Cc1ccc(CNC(=O)[C@H]2C[C@@H]2[C@H](NP(=O)(c2ccccc2)c2ccccc2)c2ccccc2)c(F)c1F`, for which the “activity, negative = inhibition” value is -17.4%.
Consider `Cc1cccc(Oc2coc3cc(OC(=O)c4cc5ccccc5oc4=O)ccc3c2=O)c1`, for which the “activity, negative = inhibition” value is -15.8%.
Turning to `CN(C)CCCN1c2ccccc2Sc2ccc3ccccc3c21`, the activity, negative = inhibition is -2.18% [at 2.29 µM].
As for `CCOc1ccccc1NC(=O)CN1CCC(NC(=O)c2ccccc2)CC1`, the “activity, negative = inhibition” value was -24.7%.
`C=CC[C@@H]1C=C[C@H](ON=C(C)C)[C@H](CO)O1`: the activity, negative = inhibition was 3.87% [at 11.4 µM].
Take `C=C1CCO[C@@]2([C@H](O)[C@@](C)(O)CO)NC(=O)[C@]1(O)NC2=O`: the activity, negative = inhibition is -3.99% [at 2.29 µM].
On the same count and under the same terms, then `CCCCN1CCC(n2c(=O)[nH]c3ccccc32)CC1`, with 6.49%; and `CC(C)C(=O)N[C@H]1CCCN1C(=O)/C=C\c1ccccc1`, with 1.37% [at 11.4 µM].
As to `COc1ccc(Oc2ncc3ncc(=O)n(C[C@H]4CCCO4)c3n2)cc1`, the AC50 is 6.31 µM (active).
With `CO[C@H]1COC(=O)C/C=C\[C@H](C)COC(=O)[C@@H](C)NC(=O)C/C=C\[C@@H]1C`, the activity, negative = inhibition is -2.38% [at 11.4 µM].
The same measure, in the same setting: with `CCOC(=O)c1c(NC(=O)/C=C/c2ccc3c(c2)OCO3)sc(C)c1C` the figure was -23.6%; with `C[C@]1(c2ccccc2)O[C@@H]2C[C@@H]3[C@@H]4CCC5=CC(=O)C=C[C@@]5(C)[C@]4(F)[C@H](O)C[C@]3(C)[C@@]2(C(=O)CO)O1`, -16.4% [at 2.29 µM].
As to `CC(C)N(CCC(=O)c1ccc2ccccc2c1)Cc1ccccc1`, the AC50 was 3.98 µM (active).
For `O=[N+]([O-])c1ccc(Cl)c(-c2ccc(/C=N/c3c(-c4ccco4)nc4ccccn34)o2)c1`, the “activity, negative = inhibition” value is -21.9%.
Still for that read-out and setting: with `CC[C@H](C)C(=O)O[C@@H]1C[C@H](C)C=C2C=C[C@H](C)[C@@H](CC[C@H]3C[C@@H](O)CC(=O)O3)[C@H]21` the figure was -9.48% [at 25.6 µM].
Turning to `COc1ccc(C(=O)NN)cc1COc1ccc(Br)cc1`, the AC50 was 0.2 µM (active).
As to `c1ccc(CSc2nnc([C@@H]3CCCN3)o2)cc1`, the AC50 was 25.1 µM (active).
Regarding `COc1ccc(/C=N/NC(=S)NC2CCS(=O)(=O)C2)cc1OC` (stereo unspecified), the AC50 is 6.31 µM (active).
Same read-out and setting: with `CCOc1cccc(/C(O)=C2/C(=O)C(=O)N(Cc3cccnc3)C2c2ccco2)c1` (stereo unspecified) the entry was “inactive”.
As for `O=C1CCCN1CC(O)CS(=O)(=O)c1ccccc1` (stereo unspecified), the “activity, negative = inhibition” value was 5.91%.
Regarding `CC(C)(C)c1ccc(OCC(=O)O)c(Cl)c1`, the activity, negative = inhibition was -16.2% [at 11.4 µM].
As for `CCCCN1C(=O)C(NC(=O)C2CC2)(C(F)(F)F)C2=C1CC(C)(C)CC2=O` (stereo unspecified), the “activity, negative = inhibition” value is 14.5%.
In the case of `COc1ccccc1-c1ccc2ncnc(N3CCOCC3)c2c1`, the AC50 was 0.631 µM (active).
Same read-out and setting: with `CC(C)NC(=O)C(C)n1cccc1C(=O)c1ccccc1` (stereo unspecified) the figure was 25.1 µM (active).
In the case of `Cc1cc(C(=O)C(=O)NC(C)C)c(C)n1-c1ccc([N+](=O)[O-])cc1`, the “activity, negative = inhibition” value was -16.5%.
`CCC/C=C(\CCC)C(NC(=O)c1ccc(C(F)(F)F)cc1)c1ccc(C(F)(F)F)cc1` (stereo unspecified): the “activity, negative = inhibition” value was -16.4%.
Regarding `CC(Sc1nnc(C(C)N(C)C)n1-c1ccc(Cl)cc1)C(=O)Nc1ccc2c(c1)OCO2` (stereo unspecified), the AC50 was 17.8 µM (active).
Take `Cc1cccn2c(=O)c(/C=N/O)c(N3CCCC3)nc12`: the AC50 is 0.891 µM (active).
Turning to `COCC(=O)N1CCC2(CCCN(c3ncccn3)C2)CC1`, the “activity, negative = inhibition” value is -20.4%.
With `Cc1cccc(CN2CCN(CC(=O)O)C2=O)c1`, the “activity, negative = inhibition” value is 9.94%.
The same measure, in the same setting: with `Cc1ccc(S(=O)(=O)N[C@H]2COC(=O)[C@H](C)COC(=O)[C@H](C)NC(=O)C/C=C\[C@H]2C)cc1` the figure was 4.67% [at 11.4 µM].
`O=C(O)c1ccccc1N/N=C\c1ccnc2ccccc12`: the AC50 is 11.2 µM (active).
For `Cn1c(SCC(=O)c2ccc3c(c2)Cc2ccccc2-3)nnc1-c1ccccc1`, the AC50 was 6.31 µM (active).
Same read-out and setting: then `COc1ccc(Nc2nc(N)nc(CSc3n[nH]c(-c4ccccc4)n3)n2)cc1`, with 15.8 µM (active); and `COc1cccc(Cn2c(=O)cnc3cnc(N(C)C)nc32)c1`, with 6.31 µM (active).
Turning to `COc1ccc(C2CC(=O)c3cnc(Nc4cc(C)cc(C)c4)nc3C2)cc1` (stereo unspecified), the AC50 is 14.1 µM (active).
On to `CCC/C=C(\CCC)C(NC(=O)C(C)(C)C)c1ccc(C(=O)OC)cc1` (stereo unspecified), for which the “activity, negative = inhibition” value is -14%.
Consider `Cc1c(C)n(C(=O)CN2CCC(C)CC2)c2ccccc12`, for which the AC50 was 4.47 µM (active).
For `CCOC(=O)C1CCCN(c2ncnc3c2cnn3-c2cccc(C)c2)C1` (stereo unspecified), the AC50 was 14.1 µM (active).
As to `CCC/C=C(\CCC)C(NC(=O)Oc1ccc(F)cc1)c1ccc(C(=O)OC)cc1` (stereo unspecified), the “activity, negative = inhibition” value is -12.3%.
In the case of `Clc1ccccc1-c1cc(NCc2cccnc2)ncn1`, the AC50 was 3.16 µM (active).
`CCC/C=C(\CCC)C(NC(=O)c1ccc(C(=O)OC)cc1)c1ccc(C(=O)OC)cc1` (stereo unspecified): the “activity, negative = inhibition” value is -19.2%.
Regarding `CC(C)(C)NC(=O)C(Cc1ccccc1)NS(=O)(=O)c1ccc2c(c1)CCC(=O)N2` (stereo unspecified), the “activity, negative = inhibition” value is -16.2%.
The same measure, in the same setting: with `O=C(c1ccncc1)N1CCC2(CCN(Cc3ccccc3)CC2)CC1` the figure was 6.61%.
Take `C=CCn1c(SCC(=O)N2CCc3ccccc3C2)nc2ccccc2c1=O`: the AC50 is 8.91 µM (active).
As for `N#Cc1c(-c2cccs2)nc(SCC(=O)c2cccs2)[nH]c1=O`, the AC50 is 8.91 µM (active).
For `N[C@@H](CS(=O)O)C(=O)O`, the “activity, negative = inhibition” value was -13.2%.
Take `C=CCn1c(SCc2ccc3c(c2)OCO3)nc2scc(-c3ccco3)c2c1=O`: the AC50 is 2.51 µM (active).
For `COc1ccc(Oc2ncc3nc(-c4cccs4)c(=O)n(C)c3n2)cc1`, the AC50 was 3.16 µM (active).
Regarding `CC1CCC(C(=O)O)([C@H](Br)C(=O)O)CC1` (stereo partly specified), the “activity, negative = inhibition” value is -8.77% [at 11.4 µM].
For the compound `CC(C)(C)c1cc(/C=C(\C#N)C(N)=S)cc(C(C)(C)C)c1O`, the AC50 was 12.6 µM (active).
On to `Cc1n[nH]c(C)c1S(=O)(=O)N1CCC(C(=O)O)CC1`, for which the “activity, negative = inhibition” value was 1.2%.
Take `O=c1c(-c2cccc(F)c2)nc2cncnc2n1-c1ccccc1`: the AC50 is 10 µM (active).
The same measure, in the same setting: with `Cc1cc2nc3[nH]c4c(Cl)cc(Cl)cc4c3nc2cc1C` the figure was 0.631 µM (active).
As to `COC(=O)N1CCC2(CCCN(Cc3nccs3)C2)CC1`, the “activity, negative = inhibition” value is -13.7%.
For the compound `Cc1cc(N2C(=O)C(O)=C(C(=O)c3cccs3)C2c2cccc(O)c2)no1` (stereo unspecified), the AC50 result is “inactive”.
On to `COc1ccc(CNc2ncnc3ccc(-c4ccccc4OC)cc23)c(OC)c1`, for which the AC50 was 3.16 µM (active).
Still for that read-out and setting: with `CC(C)(C)C(=O)OCc1cn(-c2ccc(Cl)cc2)nn1` the figure was 0.708 µM (active).
As to `CC(=O)c1cccc(NS(=O)(=O)c2ccc(N/C=C\C(=O)c3ccc(F)cc3)cc2)c1`, the AC50 is 10 µM (active).
Regarding `COc1ccc(-n2c(=O)[nH]cc(C(=O)Nc3ccc4c(c3)OCCO4)c2=O)cc1`, the “activity, negative = inhibition” value was -16.7%.
For `COCC(=O)N1CCC2(CCCN(Cc3ccccc3OC)C2)CC1`, the “activity, negative = inhibition” value is -2.98%.
On the same count and under the same terms, then `CCN(CC)CC#CCC(C)(c1ccccc1)c1ccccc1`, with -22.5%.
As to `COc1ccccc1CCn1c(=O)c(-c2cccs2)nc2cncnc21`, the AC50 was 2 µM (active).
For the compound `CCC/C=C(\CCC)C(NS(=O)(=O)CC12CCC(CC1=O)C2(C)C)c1ccc(C(=O)OC)cc1` (stereo unspecified), the “activity, negative = inhibition” value is -13.8%.
